Out of some 360,000 compounds screened, about 3,700 (1%) were called active. Rule as the data show it: active = activation above about 30%; inactive = the rest. The list comes from a sample in which actives are over-represented; it also holds similar structures and randomly drawn compounds.
Target: D(1A) dopamine receptor (Homo sapiens) (UniProt P21728)
Assay: Allosteric Agonists of the Human D1 Dopamine Receptor: qHTS; also: 0% is about no effect
Details: HEK293 T-REx D1 cells, calcium flux, agonist mode; at 2 µM; hits give high values
How it was run: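 Tetracycline-induced HEK293 TREx D1 cells, force-coupled to calcium signalling, were dye-loaded with a no-wash calcium kit. Compound was pin-added after a 10 s baseline. Fluorescence was read kinetically at 1 cycle/s for 180 s, with calcium rises flagged as agonism.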

Chain of D(1A) dopamine receptor (Homo sapiens) (P21728 whole entry, looked up): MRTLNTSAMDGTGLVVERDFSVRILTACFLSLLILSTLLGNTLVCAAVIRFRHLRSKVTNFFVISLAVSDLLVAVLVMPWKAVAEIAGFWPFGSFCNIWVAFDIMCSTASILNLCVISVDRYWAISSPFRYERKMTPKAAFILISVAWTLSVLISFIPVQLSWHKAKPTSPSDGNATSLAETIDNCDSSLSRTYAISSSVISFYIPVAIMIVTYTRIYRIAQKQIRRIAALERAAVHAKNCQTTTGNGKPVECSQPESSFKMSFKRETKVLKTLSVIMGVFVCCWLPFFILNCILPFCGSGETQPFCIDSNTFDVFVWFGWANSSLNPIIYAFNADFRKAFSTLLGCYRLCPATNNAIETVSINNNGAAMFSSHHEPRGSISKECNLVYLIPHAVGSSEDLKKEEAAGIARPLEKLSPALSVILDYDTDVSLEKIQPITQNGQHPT

Row | SMILES | activation
1 | CCCOc1ccc(-c2c(C(=O)N/N=C/c3ccco3)nnn2-c2nonc2N)cc1 | 13.8% (inactive)
2 | CCc1cc2c(-c3ccccc3)cc(=O)oc2c2c1OCN(Cc1ccc(C)cc1)C2 | 10.6% (inactive)
3 | CCC(C(=O)Nc1ccc(C(C)C)cc1)c1ccccc1 (stereo not given) | 75.7% (active)
4 | Cc1ccccc1S(=O)(=O)N1[C@@H](c2cccc(Cl)c2)C(C(=O)O)=CC[C@H]1c1ccc(Cl)cc1 | 2.18% (inactive)
5 | Cc1cccc(S(=O)(=O)c2cn(Cc3ccccc3)c3cc(N4CCOCC4)c(F)cc3c2=O)c1 | 1.08% (inactive)
6 | Nc1c(C(=O)c2cccs2)sc2nsc(SCCN3CCCCC3)c12 | 257% (active)
7 | CCCN(CCC)c1nc2c(C)cccn2c(=O)c1/C=C1/SC(=S)N(Cc2ccco2)C1=O | 48.8% (active)
8 | Cc1cccc2cc3c(N)c(C(=O)N4CCCc5ccccc54)sc3nc12 | 60.4% (active)
9 | O=C(Nc1ccc(F)cc1F)c1cnn(-c2ccc(F)cc2)c1-n1cccc1 | 2.54% (inactive)
10 | CCn1cc(C(=O)N2CCN(c3cc(Cl)ccc3C)CC2)c(=O)c2cc(S(=O)(=O)N3CCCC3)ccc21 | -0.309% (inactive)
11 | O=C(/C=C/c1ccc(N2CCOCC2)cc1)c1ccccc1 | 108% (active)
12 | O=C(N1CCOCC1)N1CCOCC1 | 2.44% (inactive)
13 | COc1ccc(NC(C)=O)cc1NC(=O)CN1CCN(C2c3ccccc3-c3ccccc32)CC1 | 1.82% (inactive)
14 | O=c1c(-c2ccc(Cl)cc2)[n+]([O-])c2ccccc2n1OCc1nc2ccccc2[nH]1 | -0.955% (inactive)
15 | Cc1cccc(NC(=O)c2cc3c(C)nn(-c4ccccc4)c3s2)c1 | 2.46% (inactive)
16 | O=S(=O)(Nc1cccc2cccnc12)c1cccc2cccnc12 | 23.3% (inactive)
17 | CCOC(=O)c1c(C)[nH]c(CCC(=O)Nc2ccc(OC)c(OC)c2)c1C | -0.109% (inactive)
18 | Cc1ccc(C(=O)OCC(=O)Nc2ccc(Cl)cn2)cc1S(=O)(=O)N1CCOCC1 | 5.99% (inactive)
19 | Cn1c(=O)c2c(SCC(=O)N3CCc4ccccc43)nc(-c3ccc(Cl)cc3)nc2n(C)c1=O | 0.75% (inactive)
20 | Cc1cccc(NC(=O)C2CCN(S(=O)(=O)c3c(C)noc3/C=C/c3ccco3)CC2)c1 | 1.4% (inactive)
21 | CC(C)c1ccc(S(=O)(=O)Nc2ccc(O)c(Sc3nc4ccccc4s3)c2)cc1 | 2.29% (inactive)
22 | Cn1nnnc1SCCCNCc1ccc(Cl)cc1 | 8.22% (inactive)
23 | COc1cccc(N=C2SC(C(=O)Nc3cccc(Cl)c3)CC(=O)N2C)c1 (stereo not given) | 25.2% (inactive)
24 | O=C(CCc1ccccc1)Nc1nn[nH]n1 | 3.14% (inactive)
25 | CSc1ccc(C2C(C(=O)Nc3ccccc3)=C(C)Nc3nc4ccccc4n32)cc1 (stereo not given) | -0.673% (inactive)
26 | Cc1ccccc1OCCC(=O)OCC(=O)NC(C)c1ccccc1 (stereo not given) | 1.35% (inactive)
27 | Cn1c(=O)c2c(n3c4ccccc4nc13)NC(=O)CC2c1cccc(Cl)c1 (stereo not given) | 3.64% (inactive)
28 | COCCCNC(=O)c1ccc(NC(=O)c2nsc3ccccc23)cc1 | -0.261% (inactive)

Row | SMILES | activation
29 | O=c1c(NCc2cccs2)nccn1-c1ccccc1 | 2.15% (inactive)
30 | O=C(CNC(=O)c1ccc(Cl)cc1Cl)OC(C(=O)Nc1cc(C(F)(F)F)ccc1Cl)c1ccccc1 (stereo not given) | 6.6% (inactive)
31 | O=C(NC(=S)Nc1ccc(Cl)cc1Cl)C1CC1 | 1.23% (inactive)
32 | CCC(=O)NC(=S)Nc1ccc(NC(=O)c2ccco2)c(Cl)c1 | 42.4% (active)
33 | C#CC(C)(CC)NC(=O)Cn1nnc(-c2ccc(OCc3c(F)cccc3Cl)cc2)n1 (stereo not given) | 3.62% (inactive)
34 | CCn1cc(C(=O)NCc2ccc(C)cc2)c(=O)c2cc(S(=O)(=O)N3CCc4ccccc4C3)ccc21 | -1.37% (inactive)
35 | C=CCC1=C/C(=C\c2c(N)n3nc(CC(=O)N4CCOCC4)sc3nc2=O)C=C(OC)C1=O | 38.1% (active)
36 | CCCn1nc(C(=O)N2CCCc3ccccc32)c2ccccc2c1=O | 0.113% (inactive)
37 | O=C(/C=C/c1ccc(F)cc1)NC(=S)NNC(=O)c1cccnc1 | 1.33% (inactive)
38 | COc1ccc(/C=C(\C#N)C(=O)ONC2=NCCCCC2)cc1 | 4.53% (inactive)
39 | CC1=C(c2ccc(Cl)cc2)S(=O)(=O)N=C1N1CCN(c2cc(C)ccc2C)CC1 | 7.7% (inactive)
40 | CCOC(=O)C1CCN(Cc2ccc(-c3ccccc3)cc2)CC1 | 5.56% (inactive)
41 | CCSc1nsc(NC(=O)Nc2cccc(C(C)=O)c2)n1 | 29.4% (inactive)
42 | COCCN(Cc1ccccc1)C(=O)Cc1ccc(S(=O)(=O)N2CCOCC2)s1 | 134% (active)
43 | Cc1ccccc1OCC(=O)Nc1c(C(=O)Nc2ccccc2F)oc2ccccc12 | 20.7% (inactive)
44 | CCOC(=O)c1c(NC(=O)/C(C#N)=C/c2ccccc2)sc2c1CCC2 | 0.119% (inactive)
45 | CC(C)c1ccc(NS(=O)(=O)c2ccc3[nH]cc(C(=O)NC4CCCC4)c(=O)c3c2)cc1 | 5.71% (inactive)
46 | COCC(C)NS(=O)(=O)c1ccc(N2CCCCS2(=O)=O)cc1 (stereo not given) | 3.35% (inactive)
47 | c1ccc2c(c1)C(=NC1CCCCC1)NC2=NC1CCCCC1 | 30.7% (active)
48 | CCOc1ccccc1C(=O)NC1(C(F)(F)F)C(=O)Nc2c1c(=O)[nH]c(=O)n2-c1ccc(F)cc1 (stereo not given) | 0.807% (inactive)
49 | CCOC(=O)c1cc2c(=O)n3ccccc3nc2n(Cc2ccco2)c1=NC(=O)c1ccc(F)cc1 | -0.478% (inactive)
50 | CCOC(=O)c1c(C)oc2nc(C)nc(N3CCN(c4ccc(OC)cc4)CC3)c12 | 0.866% (inactive)
51 | O=Cc1cn(-c2ccccc2)nc1-c1ccccn1 | -0.0617% (inactive)
52 | CCOC(=O)N1CCc2c(sc3c2c(=O)n(Cc2ccccc2)c(=O)n3CC(=O)Nc2cccc(C)c2)C1 | 47.3% (active)
53 | CCn1cc(CN2CCC(C(=O)Nc3cccc(-c4cccc(Cl)c4)c3)CC2)c(C)n1 | 17.5% (inactive)
54 | COc1ccc(S(=O)(=O)NCCSc2nnnn2-c2ccccc2)cc1 | 2.54% (inactive)
55 | COc1ccc(-c2onc3ccc(C(C)=O)cc23)cc1 | 68% (active)
